HCMV antiviral – human cytomegalovirus inhibition; hit rate 4.5% among 410,000; activity change, negative = inhibition, % at 57.5 µM; HFF cells, HCMV-luciferase reporter, 72 h; stronger effect = lower value; in the data active = activity change below about -60%; inconclusive = no clear call, values can overlap the other calls; inactive = above about -39%
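After 16 h attachment at 37C, HFF cells received test compound and HCMV-luciferase (1 PFU/cell); reporter luminescence read 72 h later, data normalized against buffer-only and known inhibitor Salinomycin.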
AmpC inh detg – inhibitors of E. coli AmpC beta-lactamase with detergent; AID 485294; Potency, µM (doses to about 114 µM), for the others: at the highest dose activity change, negative = inhibition, hits mostly inhibitors; hit rate 0.041% among 370,000; AmpC hydrolysis of nitrocefin, absorbance 480 nm, 0.01% Triton;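 also: potency is read from the fitted curve at half-maximal effect; 0% = no-compound wells and -100% = no-enzyme wells; nearly all actives have a fitted effect of over 25% in size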
Target sequence (P00811 whole entry, looked up): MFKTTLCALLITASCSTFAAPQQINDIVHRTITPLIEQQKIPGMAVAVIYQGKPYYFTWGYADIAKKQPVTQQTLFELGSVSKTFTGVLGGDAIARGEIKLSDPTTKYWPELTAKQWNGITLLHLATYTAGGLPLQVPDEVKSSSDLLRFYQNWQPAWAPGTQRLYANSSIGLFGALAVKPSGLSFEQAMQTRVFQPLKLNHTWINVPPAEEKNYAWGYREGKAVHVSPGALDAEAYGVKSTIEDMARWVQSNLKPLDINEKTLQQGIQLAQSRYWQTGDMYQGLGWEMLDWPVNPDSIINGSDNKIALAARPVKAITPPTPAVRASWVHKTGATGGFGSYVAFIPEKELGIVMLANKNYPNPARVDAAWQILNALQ
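AmpC (5.3 nM in the dispensed reagent) in 20 mM phosphate pH 7.0 with 0.01% (detergent screen) or 0.0001% Triton X-100 was preincubated with compounds for 15 min at room temperature. Nitrocefin was then added from an 800 uM solution, and hydrolysis was followed at 480 nm.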
FMDV antiviral – blocks foot and mouth disease virus; FMDV antiviral cell-based qHTS; Potency, µM (doses to about 57.9 µM), for the others: at the top dose activity change, negative = inhibition, most hits filed as inhibitors; hit rate 1.2% among 410,000; calls by dose curve; tested in HEK293T cells; also: read-out not given here; potency is read from the fitted curve at half-maximal effect; nearly all actives have a fitted effect of over 45% in size
AmpC inh no detg – blocks E. coli AmpC beta-lactamase in detergent-free assay; P00811; AmpC nitrocefin hydrolysis, absorbance 480 nm, 0.0001% Triton; Potency, µM (top dose mostly 57.1 µM), inactives show at the highest dose activity change, negative = inhibition, usual class: inhibitors; hit rate 0.52% among 330,000; AID 485341;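 also: potency is read from the fitted curve at half-maximal effect; plate controls were no compound for no effect and no enzyme for full effect; nearly all actives have a fitted effect of over 20% in size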
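AmpC (5.3 nM in the dispensed reagent) in 20 mM phosphate pH 7.0 with 0.01% (detergent screen) or 0.0001% Triton X-100 was preincubated with compounds for 15 min at room temperature. Nitrocefin was then added from an 800 uM solution, and hydrolysis was followed at 480 nm.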
HCV inhibitor – inhibitors of hepatitis C virus infection. AID 651820. Huh7.5.1 HCVcc-Cre infection, luciferase reporter, 44 h. hit rate 3.4% among 340,000. Potency, µM (doses to about 41.8 µM), inactives show top-dose activity change, negative = inhibition, most hits filed as inhibitors; also: potency is read from the fitted curve at half-maximal effect
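Luciferase read-out (15 sec integration) after a 15 min room-temperature substrate step quantifies HCVcc-Cre infection. Cells, 1,000 per well, had compound added 4 h post-plating, then virus at ~0.5 moi, and were cultured 44 h.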
Starred values were filed as active, the others as inactive; u = inconclusive; x = not tested or not shown; + = active, no number; [ ] = another dose, or the depositor's remark. Only some compounds are listed: those with a hit (about 7.3% of all), similar ones and a draw of the others. Unless noted, calls follow the shape of the dose curve; as a rule, active = well fitted curve in the direction sought with a large enough effect; inconclusive = small, poorly fitted or top-dose-only effect, or another doubt; inactive = no such curve, though single readings can be large; an effect the other way counts as inactive or inconclusive. Unless noted, % is scaled to controls: 0 for no effect and ±100 for the full control effect.

SMILES	HCMV antiviral	AmpC inh detg	FMDV antiviral	AmpC inh no detg	HCV inhibitor
O=C(c1ccccc1CCc1ccccc1)N1CCOCC1	-104*	2%	-4%	11%	-10%
COc1cc([N+](=O)[O-])ccc1NC(=O)Nc1cnccn1	-61*	5%	8%	-4%	u
O=C(CC(C(=O)c1ccccc1)c1ccccc1)c1ccccc1 (stereo unspecified)	-35	x	8%	x	-26%
COc1ccc(CCNC(=O)C(=O)c2cn(CC(=O)N3CCCC3)c3ccccc23)cc1OC	-2	x	-11%	x	x
Cc1cc(C)cc(NS(=O)(=O)c2ccc(-c3cnc(C4CC4)o3)cc2)c1	u	u	-9%	-8%	5%
CCOc1ccccc1C(=O)N[C@H](C(=O)OCc1cc([N+](=O)[O-])cc2c1OCOC2)C(C)C	-4	-3%	-30%	-21%	20µM*
CCCN(CCC)Cc1cc(=O)oc2ccccc12	-16	x	x	x	x
CCOC(=O)c1ccc2nc(C)c(CCC(C)=O)c(Cl)c2c1	-6	1%	45%	164%	-12%
O=C(Cn1nc(C(F)(F)F)cc1C1CC1)Nc1ccccc1F	u	-4%	-27%	-17%	-3%
COc1cccc(C(=O)N/N=C(/c2ccccc2)c2ccccn2)c1	-102*	-2%	u	-12%	u
Cc1cc2c(C)nc(-c3ccccc3)nc2o1	30	-2%	73%	-10%	3.5µM*
CCCCCCN1C[C@@H](n2cc(COC(=O)c3ccccc3)nn2)[C@H](O)C[C@@H]1c1ccc(Cl)cc1	-101*	x	-28%	x	x
CC(C)Oc1ccc(CNC(=O)C(C)n2ccc3cc(S(=O)(=O)N4CCCCCC4)ccc32)cc1 (stereo unspecified)	7	-6%	15%	x	x
CC1(c2ccc(OC(F)F)cc2)NC(=O)N(CC(=O)Nc2ccc(OC(F)F)cc2)C1=O (stereo unspecified)	16	-7%	-10%	-4%	u
COCC(C)n1c(SCC(=O)N2CC(=O)Nc3ccccc32)nc2ccccc2c1=O (stereo unspecified)	-16	1%	-17%	-15%	7%
CCn1c(O)c(/C=N/NC(=O)c2ccccc2)c(=O)[nH]c1=S	-63*	-6%	11%	-20%	12%
O=C(CSc1ccc(Cl)cc1)Nc1cccc(-c2nc3ncccc3o2)c1	-18	-5%	14µM*	-30%	9%
Cc1ccc(C2Oc3ccccc3C3=C2C(c2cccs2)n2ncnc2N3)cc1 (stereo unspecified)	-14	u	0%	-20%	13µM*
O=C(CSc1nnc(CNC(=O)c2cccc(C(F)(F)F)c2)o1)NC1CCCC1	-40	6%	-12%	8%	x
CC1CCc2nc3ccccc3c(C(=O)OCC(=O)NC3CCS(=O)(=O)C3)c2C1 (stereo unspecified)	-17	1%	-10%	-16%	10µM*
O=C(Nc1cccc(O)c1)c1ccc(C(F)(F)F)cc1	9	-6%	15%	-21%	-21%
CCC(Oc1ccccc1OC)C(=O)Nc1ccc2c(c1)OCO2 (stereo unspecified)	34	-1%	21%	-15%	-6%
CCCn1c(C)cc(C(=O)COC(=O)c2cc(S(=O)(=O)NCC(C)C)c(Cl)cc2Cl)c1C	-7	-6%	26%	-28%	10µM*
Cc1[nH]c2ccc(C(=O)NCCCN3CCN(C)CC3)cc2c1C	17	-11%	-26%	2%	3%
Brc1ccc2c(c1)-n1c(nc3ccccc31)CN2	-36	x	x	x	x
SMILES	HCMV antiviral	AmpC inh detg	FMDV antiviral	AmpC inh no detg	HCV inhibitor
COc1ccc(N2CCN(C(=O)c3cc4c(-c5cccc(OC)c5)nn(C)c4s3)CC2)cc1	-24	-2%	-2%	86%	6.3µM*
Cc1nc(Nc2nc(CSc3nc4ccccc4[nH]3)cc(=O)[nH]2)nc2ccccc12	-103*	0%	u	42%	u
C=CCC1(CC=C)CCCN1C(=O)c1cc(COc2ccc(F)c(F)c2)on1	0	-12%	u	-39%	u
O=C(Nc1ccc(OC(F)(F)F)cc1)N1CCc2nc(NCc3cccc(Oc4ccccc4)c3)ncc2C1	-92*	x	-30%	x	x
O=C(NCc1ccccn1)c1coc(=O)c(Br)c1	50	3%	20µM*	-10%	13%
Oc1c(C(c2ccc(F)cc2)N2CCOCC2)sc2nc(-c3ccco3)nn12 (stereo unspecified)	14	0%	-13%	x	x
COC(=O)C1(C(F)(F)F)N=C2Sc3ccccc3N2C(N2CCOCC2)=N1 (stereo unspecified)	16	-20%	-6%	0.32µM*	8%
Clc1ccc(OCc2nc3ccccc3[nH]2)cc1	37	-4%	6%	-34%	11µM*
O=C(NCC(=O)N1CCN(Cc2ccccc2)CC1)c1ccc(Br)cc1	-8	4%	-21%	40%	u
CCCNC(=S)N1CCN(c2nc(-c3ccc(C)cc3)cs2)CC1	u	u	u	5%	13µM*
CCn1c(CNc2ccc(Cl)cc2)nnc1SCc1ccc(Cl)cc1	-11	-14%	-15%	2%	u
Cc1nc2ccccc2nc1OCC(=O)Nc1ccc2ccccc2c1	40	1%	-11%	-25%	u
COc1ccc(CCC(=O)Nc2cc3c4c(c2)CC(=O)N4CCC3)cc1	-22	5%	-11%	13%	u
Clc1ccc(-c2c[n+](Cc3cccc(Cl)c3)c3n2CCC3)cc1	-94*	-10%	-12%	-2%	-5%
COc1ccc(-c2c(C)nn3c(N4CCCCCC4)cc(C)nc23)cc1OC	-61*	1%	-43%	193%	11µM*
O=C(c1ccco1)N1CCc2[nH]nc(-c3ccc(Cl)cc3)c2C1	-19	-4%	u	21%	11µM*
Cc1nc(C)c(-c2ccc(SCC(=O)Nc3cccc(F)c3)nn2)s1	u	3%	u	-1%	14µM*
O=S(=O)(c1ccc(F)cc1)N1CCN(C(=S)NC2CC2)CC1	30	-5%	-7%	-18%	2%
O=C(Cn1nnc(-c2ccccc2Cl)n1)Nc1cccc(S(=O)(=O)N2CCCC2)c1	-25	x	-1%	-34%	u
